Screening results as filed in PubChem BioAssay.
Hits are enriched below; roughly 3.1% of the tested compounds scored in any of these assays.
p53null 32C kill = p53 null cell cytotoxicity, permissive temperature | H1299-neo p53 null cells, ATP luminescence, 24 h, 32C | Potency, µM (top dose mostly 46.1 µM), for the others: top-dose activity change, negative = cytotoxicity, actives largely listed as cytotoxic | 0.62% of 55,000 active;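 note: potency is the fitted concentration of half-maximal effect; 0% = DMSO only and -100% = full killing by 100 µM tamoxifen; nearly all actives have a fitted effect of over 55% in size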
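We seeded p53-null H1299-neo cells, incubated them overnight at 37C, and added compounds across a range up to 46 uM. After 24 hours at 32C, ATP reagent was applied for 20 min at room temperature and luminescence recorded.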
PMP22 txn prim = PMP22 gene transcription modulation; S16 Pmp22-F2sN Schwann cells, FLuc/NLuc coincidence luminescence, 24 h; Potency, µM (doses to about 57.5 µM), without a hit: at the highest dose activity change, negative = inhibition, hits mostly inhibitors; 2% of 43,000 active; active = clear falling dose curves in both reporters; inconclusive = both reporters move, but less clearly or upward; inactive = either reporter flat; the % is the NLuc reporter signal; note: potency is the fitted concentration of half-maximal effect; % is set by controls: 0 for no effect and ±100 for the full control effect
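qHTS, 1536-well. Cells seeded, compounds added by pin tool, 24 h 37C. Nano-Glo reagent 1 (lysis/FLuc), 10 min RT, read; Stop&Glo, 10 min RT, read NLuc.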
mTORC1 inh = reduces mTORC1 signaling in Tsc2 and p53 null MEF cells; Tsc2-/- p53-/- MEF, phospho-rpS6 immunofluorescence/PI, 24 h; 0.78% of 44,000 active; Potency, µM (series often up to 38.3 µM), without a hit: at the top dose activity change, negative = inhibition, actives largely listed as inhibitors;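 note: potency is the fitted concentration of half-maximal effect; plate controls were DMSO for no effect and rapamycin for full effect; nearly all actives have a fitted effect of over 50% in size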
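Tsc2-/-, p53-/- mouse embryonic fibroblasts (empty-vector line) exposed to compound 24 hrs at 37 C, fixed, immunostained for phospho-rpS6 and counterstained with propidium iodide. Acumen laser scanning gives % positive cells from Alexa 488/PI ratio, thresholded using 7.5 nM rapamycin; PI count gives viability.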
p53null 39C kill = kills p53 null cells at the nonpermissive temperature; AID 904; H1299 p53-null (neo) cells, 39C, ATPlite viability, 24 h; 0.97% of 55,000 active; Potency, µM (doses to about 46.1 µM), for inactives: at the highest dose activity, negative = cell killing, usual class: cytotoxic;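 note: potency is the fitted concentration of half-maximal effect; 0% = DMSO only and -100% = full killing by 100 µM tamoxifen; nearly all actives have a fitted effect of over 50% in size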
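H1299 lung cancer cells, p53-null (H1299-neo) or expressing p53 A138V (H1299-p53A138V), were plated overnight at 37C, then exposed to compounds at up to 46 uM for 24 hr at 39C. Viability was read by ATP-based luminescence.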
OvCa metastasis = blocks SKOV3ip1 adhesion and invasion in omental model; SKOV3ip1-GFP adhesion/invasion on 3D omental model, fluorescence; Potency, µM (top dose mostly 45.8 µM), for the others: at the highest dose activity change, negative = inhibition, actives largely listed as inhibitors; 0.1% of 46,000 active; AID 1963576;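 note: potency is the fitted concentration of half-maximal effect; plate controls were DMSO wells for no effect and tomatine positive control wells for full effect; nearly all actives have a fitted effect of over 65% in size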
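Primary human omental fibroblast/mesothelial 3D culture pre-formed 48 h. SKOV3ip1-GFP cells added with compounds (0.36-46 umol/L), incubated 2 h RT/16 h 37 C, fixed; GFP cells quantified at 488/509 nm.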
S16 F2sN tox = S16 Schwann cell cytotoxicity; S16 Pmp22-F2sN Schwann cells (luciferase reporters placed in the Pmp22 gene) viability, CellTiter-Glo, 24 h; Potency, µM (top dose mostly 57.5 µM), without a hit: at the highest dose activity change, negative = cytotoxicity, hits mostly cytotoxic; 0.48% of 43,000 active; AID 1508642; note: potency is the fitted concentration of half-maximal effect; % is set by controls: 0 for no effect and ±100 for the full control effect; nearly all actives have a fitted effect of over 65% in size
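Seed 500-1,000 S16 Pmp22-F2sN cells per well in phenol-red-free DMEM with 10% heat-inactivated FBS; pin-add 23 nL compound; incubate 24 h at 37C; add CellTiter-Glo, wait 15 min protected from light; read luminescence.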
NLuc saturating = NanoLuc enzyme inhibition artifact for PMP22 screen; shares compounds with PMP22 txn prim; Secreted NLuc enzyme (filtered S16 cell medium), Nano-Glo luminescence; Potency, µM (titrated, usually from 57.5 µM), without a hit: top-dose activity change, negative = inhibition, usual class: inhibitors; 4% of 690 active; note: potency is the fitted concentration of half-maximal effect; % is set by controls: 0 for no effect and ±100 for the full control effect
NLuc Km ctr = counter-screen for PMP22 expression modulators: NanoLuc inhibition at Km; shares compounds with PMP22 txn prim; secreted NLuc enzyme, coelenterazine luminescence, Km conditions; Potency, µM (highest dose often 57.5 µM), inactives show at the highest dose activity change, negative = inhibition, most hits filed as inhibitors; 5% of 690 active; note: potency is the fitted concentration of half-maximal effect; % is set by controls: 0 for no effect and ±100 for the full control effect
FLuc counter = firefly luciferase enzyme inhibition artifact for PMP22 screen; shares compounds with PMP22 txn prim; purified P. pyralis FLuc, luminescence, 10 min; Potency, µM (highest dose often 57.5 µM), inactives show at the highest dose activity, negative = inhibition, most hits filed as inhibitors; 690 tested, under 10 active; note: % of control where 0% means no effect
Target sequence (P08659 whole entry, looked up): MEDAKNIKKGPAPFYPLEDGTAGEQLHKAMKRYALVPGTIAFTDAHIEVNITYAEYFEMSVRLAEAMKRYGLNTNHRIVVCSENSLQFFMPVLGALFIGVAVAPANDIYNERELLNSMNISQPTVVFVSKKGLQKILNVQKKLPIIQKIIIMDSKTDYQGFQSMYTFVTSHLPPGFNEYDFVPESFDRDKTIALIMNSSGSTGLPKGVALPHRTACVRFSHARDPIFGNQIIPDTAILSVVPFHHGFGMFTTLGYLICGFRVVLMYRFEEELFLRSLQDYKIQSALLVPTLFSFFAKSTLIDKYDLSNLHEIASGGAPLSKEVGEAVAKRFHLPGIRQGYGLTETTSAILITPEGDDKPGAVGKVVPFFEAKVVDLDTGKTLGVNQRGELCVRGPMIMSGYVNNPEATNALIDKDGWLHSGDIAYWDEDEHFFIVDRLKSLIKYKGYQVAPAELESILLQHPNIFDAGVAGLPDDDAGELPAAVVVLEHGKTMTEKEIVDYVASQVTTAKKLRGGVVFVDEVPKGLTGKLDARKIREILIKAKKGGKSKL
S16 F2sN tox cnf = S16 Schwann cell cytotoxicity, confirmatory | shares compounds with PMP22 txn prim | S16 Schwann cells viability, CellTiter-Glo ATP luminescence, 24 h | Potency, µM (titrated, usually from 57.5 µM), without a hit: top-dose activity change, negative = viability loss, most hits filed as cytotoxic | 7% of 690 active; note: potency is the fitted concentration of half-maximal effect; % is set by controls: 0 for no effect and ±100 for the full control effect
PMP22 txn cnf = PMP22 transcription modulation, confirmatory; shares compounds with PMP22 txn prim; S16 Schwann cells Pmp22-F2sN, dual luciferase, 24 h; Potency, µM (top dose mostly 57.5 µM), inactives show at the highest dose activity change, negative = inhibition, most hits filed as inhibitors; 22% of 690 active; AID 1508646; active = clear falling dose curves in both reporters; inconclusive = both reporters move, but less clearly or upward; inactive = either reporter flat; the % is the FLuc reporter signal; note: potency is the fitted concentration of half-maximal effect
PMP22 HiBiT cnf = rat PMP22 protein level modulation, confirmatory; Potency, µM (top dose mostly 27.9 µM), without a hit: at the highest dose activity change, negative = inhibition, most hits filed as inhibitors; shares compounds with PMP22 txn prim; 95 tested, under 10 active; S16 Schwann cells Pmp22-HiBiT, luminescence, 48 h
Target sequence (P25094 whole entry, looked up): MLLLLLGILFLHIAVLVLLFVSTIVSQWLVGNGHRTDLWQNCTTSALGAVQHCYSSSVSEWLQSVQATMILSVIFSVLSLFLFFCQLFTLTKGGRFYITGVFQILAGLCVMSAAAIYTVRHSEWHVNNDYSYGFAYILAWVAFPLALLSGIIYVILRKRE
The depositor's hits bear a star; i = inactive; ? = inconclusive; · = no result given. Unless noted, calls come from the whole dose curve; as a rule, active = well fitted curve in the direction sought with a large enough effect; inconclusive = small, poorly fitted or top-dose-only effect, or another doubt; inactive = no such curve, though single readings can be large; an effect the other way counts as inactive or inconclusive.

SMILES	p53null 32C kill	PMP22 txn prim	mTORC1 inh	p53null 39C kill	OvCa metastasis	S16 F2sN tox	NLuc saturating	NLuc Km ctr	FLuc counter	S16 F2sN tox cnf	PMP22 txn cnf	others
CCC[C@@H](NC(=O)[C@@H]1[C@H]2CCC[C@@H]2CN1C(=O)[C@@H](NC(=O)[C@@H](NC(=O)c1cnccn1)C1CCCCC1)C(C)(C)C)C(=O)C(=O)NC1CC1	·	·	·	·	-8%	·	·	·	·	·	·
CCN1CCC(n2cc(CNc3cc(Cl)c4ncc(C#N)c(Nc5ccc(F)c(Cl)c5)c4c3)nn2)CC1	·	·	·	·	-1%	·	·	·	·	·	·
CCN1CCN(C(=O)N[C@H](C(=O)N[C@@H]2C(=O)N3C(C(=O)O)=C(CSc4nnnn4C)CS[C@@H]23)c2ccc(O)cc2)C(=O)C1=O	·	·	·	·	i	·	·	·	·	·	·
CC(C)Cn1c(/C=C/c2ccccc2)nc2ccccc21	·	·	·	-7%	·	·	·	·	·	·	·
CCOc1ccc(CNC(=O)CSc2c3c(nc4ccc(Cl)cc24)CCCC3)cc1	-2%	?	-9%	-23%	4%	15%	·	·	·	·	·
Cc1nc(-c2ccc(S(=O)(=O)Nc3ccc(C)c(N(C)C)c3)cc2)co1	16%	?	-7%	0%	8%	-15%	·	·	·	·	·
CCC(C)NC(=O)C1CCN(C(=O)c2cc3sccc3n2Cc2ccc(Cl)cc2)CC1 (configuration not stated)	20%	8.9µM*	0%	23%	-7%	?	?	?	11%	?	14µM*	PMP22 HiBiT cnf=1.6µM*
C[C@@H](Oc1ccc2[nH]nc(C=Cc3cnn(CCO)c3)c2c1)c1c(Cl)cncc1Cl	·	·	·	·	3%	·	·	·	·	·	·
Cc1c(C(=O)NCc2cccc(Cl)c2)sc2nc[nH]c(=O)c12	14%	?	-14%	5%	6%	-4%	?	-18%	-1%	?	13%
CCOc1ccccc1N(CC)C(=O)c1cc2c(=O)n(CC)c3ccccc3c2s1	31%	?	-6%	?	i	11%	·	·	·	·	·
Cc1ccc([C@@H]2O[C@H](CO)[C@@H](O)[C@H](O)[C@@H]2O)cc1Cc1ccc(-c2ccc(F)cc2)s1	·	·	·	·	6%	·	·	·	·	·	·
COc1ccc(C(=O)Nc2nc3ccc(S(C)(=O)=O)cc3s2)cc1	-1%	·	·	-11%	·	·	·	·	·	·	·
CC(C)c1cc(C(C)C)c(CC(=O)NS(=O)(=O)Oc2c(C(C)C)cccc2C(C)C)c(C(C)C)c1	·	·	·	·	-11%	·	·	·	·	·	·
COc1ccc(N(CC(=O)Nc2cc(Cl)ccc2C)S(=O)(=O)c2c(C)noc2C)cc1	20%	14µM*	-17%	46%	-30%	-5%	-8%	?	1%	-8%	?	PMP22 HiBiT cnf=?
Cc1ccc(NC(=O)CSc2nc3n[nH]c(C)c3c(=N)n2-c2cccc(C)c2)cc1	-19%	?	-7%	4%	i	-16%	·	·	·	·	·
CCc1ccccc1NC(=O)Cn1c(=O)n(Cc2ccco2)c(=O)c2sc3ccccc3c21	1%	?	5%	3%	-6%	4%	·	·	·	·	·
CCCCN1C(=O)C(O)(CC(=O)c2ccc(C)cc2C)c2cc(Br)ccc21 (configuration not stated)	50%	?	?	?	?	?	·	·	·	·	·
CCN(CC)CCCNC(=O)c1ccc2c(c1)sc1nc(-c3ccc(C)cc3)cn12	4%	10µM*	6%	1%	?	?	?	?	15µM*	15µM*	15µM*
C=CCc1cccc(C=NNC(=O)CN2CCN(Cc3ccccc3)CC2)c1O	·	·	·	·	-18%	·	·	·	·	·	·
CCOc1ccc(CCNc2nc3ccccc3n3c(C)nnc23)cc1OCC	8%	?	-8%	-7%	-15%	-3%	?	?	1%	0%	?
COCCCNC(=O)c1ccc2c(c1)N=C(C)c1c(C)ccc(C)c1S2	1%	0.089µM*	-10%	?	?	11%	-7%	?	-7%	11%	0.31µM*	PMP22 HiBiT cnf=?
CCOc1ccccc1NC(=O)CSc1nc2c(oc3ccccc32)c(=O)n1Cc1ccco1	2%	11µM*	-4%	-4%	8%	?	-16%	2%	-7%	2%	-33%
Cc1ccc(C)c(Nc2nn3c(=O)c4ccc(C(=O)NCc5cccs5)cc4nc3s2)c1	?	13µM*	?	-10%	-9%	?	-13%	?	-1%	?	?
Cc1ccc(-n2ncc3c(N4CCN(c5ccccc5)CC4)ncnc32)cc1C	1%	8%	10%	17%	-15%	-4%	·	·	·	·	·
CCOC(=O)c1c(NC(=O)c2ccc(S(=O)(=O)N3CCC(C)CC3)cc2)sc2c1CCN(C)C2	-26%	18µM*	15µM*	-2%	?	?	?	?	6%	?	18µM*
Cc1cc(C)cc(-n2c(SCC(=O)Nc3nnc(C)s3)nc3c([nH]c4ccccc43)c2=O)c1	-9%	16µM*	0%	4%	14%	14%	?	?	4%	-5%	?
CCc1ccc(CNC(=O)CSc2c3c(nc4ccc(Cl)cc24)CCCC3)cc1	4%	6.2µM*	0%	5%	-6%	-1%	-8%	?	5%	4%	?
